# Experiments:
# Settings in all cases: concentration: 1 μM,replicates: in singlicate; n = 1
# ASK2 = tested on: T1, ASK2
# T1 construct: gene MAP3K6
# AURKA = tested on: AURKA
# AURKB = tested on: AURKB
# AURKC = tested on: AURKC
# AXL = tested on: AXL
# BIKE = tested on: T2, BIKE
# T2 construct: gene BMP2K
# BLK = tested on: BLK
# BMPR1A = tested on: BMPR1A
# BMPR1B = tested on: BMPR1B
# BMPR2 = tested on: BMPR2
# 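Note: KINOMEscan kinase panel screen.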
SMILES,%Inh (ASK2) [%],%Inh (AURKA) [%],%Inh (AURKB) [%],%Inh (AURKC) [%],%Inh (AXL) [%],%Inh (BIKE) [%],%Inh (BLK) [%],%Inh (BMPR1A) [%],%Inh (BMPR1B) [%],%Inh (BMPR2) [%]
C[C@@H](Oc1cc(-c2cnn(C3CCNCC3)c2)cnc1N)c1c(Cl)ccc(F)c1Cl,0,98.6,98.3,86,98.1,86,58,18,79,17
CCN(CC)CCCCNc1ncc2cc(-c3c(Cl)cccc3Cl)c(NC(=O)NC(C)(C)C)nc2n1,0,10,0,10,68,9,99.8,55,99.9,20
NC(=O)c1cc(-c2ccccc2)cc2c(C3CCNCC3)c[nH]c12 [GSK301362],2,6,1,57,47,65,16,28,0,4
Cc1n[nH]c2ccc(-c3cc(OC[C@@H](N)Cc4ccccc4)cnc3-c3ccoc3)cc12.O=C(O)C(F)(F)F.O=C(O)C(F)(F)F [GSK507358],4,0,0,0,0,81,6,0,0,14
C[C@H]1Oc2cc(cnc2N)-c2c(nn(C)c2C#N)CN(C)C(=O)c2ccc(F)cc21,0,7,4,0,42,0,31,2,0,0
Cc1cc(C(=O)Nc2ccc(Oc3ccc4nc(NC(=O)C5CC5)cn4n3)cc2)nn1-c1ccccc1,0,0,66,65,79,18,55,3,0,0
CN(C)CC(O)COc1ccc(Nc2nccc(-c3cnn4nc(N5CCOCC5)ccc34)n2)cc1 (stereo not shown) [GW767488],44,65,84,70,28,93.6,0,18,58,42
Cc1cc2cn[nH]c2cc1-c1cccc2c(N)c(C(N)=O)nnc12,95.6,90,97.3,79,15,75,91.5,25,88,96.5
Cl.Cl.NC[C@H](Cc1ccc(C(F)(F)F)cc1)NC(=O)c1cc(Br)c(-c2ccnc3[nH]ccc23)s1 [GSK1487252],0,30,61,67,69,50,0,0,0,0
C=CC(=O)Nc1cc2c(Nc3ccc(F)c(Cl)c3)ncnc2cc1OCCCN1CCOCC1 [GW781483],0,25,0,20,53,22,99.6,0,0,15
O=C(NCCCN1CCOC1=O)c1cnc(NCc2cc(Cl)ccc2Cl)nc1NC1CCCC1,0,17,14,15,61,12,22,16,0,0
CN(C)CCOc1ccc(-c2cc(-c3c[nH]nc3-c3ccccn3)ccn2)cc1 [GW835314],24,0,5,12,49,4,14,13,74,69
O=C(NCCNc1ccnc(NCc2ccc(F)cc2)n1)c1cc2ccccc2s1 [GSK1379944],0,66,34,27,0,27,20,0,0,14
Cc1occc1-c1nc(N)c(OC[C@@H](N)Cc2c[nH]c3ccccc23)cc1-c1cc2c(C)n[nH]c2cn1 [GSK1660450],26,0,0,51,0,74,23,0,0,0
Cl.Cl.Nc1nc(-c2ccc3c(N)n[nH]c3c2)cc(N2CCCC(NC(=O)c3ccccc3)C2)n1 (stereo not shown) [GSK2286775],11,–,96.4,92.9,80,80,0,0,0,0
CNC(=O)c1ccccc1Sc1ccc2c(/C=C/c3ccccn3)n[nH]c2c1,0,97.9,99.6,66,–,89,0,35,0,0
Cl.Cl.NC[C@H](CC1CCCCC1)NC(=O)c1cc(Br)c(-c2ccnc3[nH]ccc23)s1 [GSK1581427],17,63,62,95,86,100,0,0,0,8
CC(C)N1C(=O)Cc2cc(Nc3ncc(C(F)(F)F)c(NCc4cccc(S(C)(=O)=O)c4)n3)ccc21,0,97.3,81,43,30,68,0,0,21,17
Cl.Oc1cc(-c2nc(-c3ccccc3)[nH]c2-c2ccncc2)ccc1Cl [SB-386023],27,22,19,0,42,3,48,9,61,32
Cc1ccc(-n2nc(C(C)(C)C)cc2NC(=O)Nc2ccc(OCCN3CCOCC3)c3ccccc23)cc1 [GW839464],0,0,1,0,12,0,19,26,4,6
CCn1c(-c2nonc2N)nc2c(C#CC(C)(C)O)nc(OCCN)cc21.Cl.Cl [GSK902056],20,27,38,0,0,20,7,6,0,3
CC(C)Nc1cc(-c2ccc3c(N)n[nH]c3c2)nc(N)n1 [GSK2221681],0,–,0,40,0,90.7,3,0,0,0
COc1ccc(C[C@@H](CN)NC(=O)c2cc(Br)c(-c3ccnc4[nH]ccc34)s2)cc1.Cl.Cl [GSK1389063],16,80,86,92.4,95.2,94,0,0,0,73
Nc1nc(Nc2ccccc2)cc(-c2ccc3c(N)n[nH]c3c2)n1 [GSK2225749],0,–,19,47,0,98.9,0,0,0,4
CCN(CC)CCOc1ccc(Nc2ncc3cc(-c4c(Cl)cccc4Cl)c(=O)n(C)c3n2)cc1 [SB-601273],0,62,47,95.4,93.7,58,99.3,100,100,24
C[C@@H]1CCN(C(=O)CC#N)C[C@@H]1N(C)c1ncnc2[nH]ccc12,0,0,0,3,0,17,–,53,0,0
Cc1ccc2c(-c3ccncc3)c(-c3ccc(F)cc3)nn2c1.Cl [GW461484],0,8,0,14,0,19,3,0,0,11
